High-throughput results (PubChem BioAssay)
An excerpt weighted towards active compounds, which were near 10% of everything screened.
JMJD2A Tudor: inhibitors of human JMJD2A Tudor domain | O75164 | AlphaScreen JMJD2A-Tudor / H3K4me3 peptide binding | Potency, µM (series often up to 114 µM), usual class: inhibitors | hit rate 4.4% among 390,000; further: nearly all actives have a fitted effect of over 50% in size
CtBP-E1A blk: inhibitors of CtBP/E1A interaction; AlphaScreen GST-E1A/His-CtBP binding, 1536-well; stronger effect = lower value; hit rate 0.49% among 340,000; AID 651724; activity change, % (no concentration beside the values); in the data active means activity change below about -65%; inconclusive means mostly about -30% to -63%
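Steps: dispense buffer (Tris pH 8.0, NaCl 300 mM, TCEP 1 mM, BSA, Tween 20); add 5X protein mix (GST-E1A, His-CtBP, 125 nM each); pin 23 nL compound; 2 h at 37 °C, dark; add 5X beads (50 ug/mL); 1 h; read.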
HP1b chromo inh: HP1-beta chromodomain-methylated histone interaction inhibition; P83916; AlphaScreen HP1-beta / biotin-H3K9me3 peptide binding; Potency, µM (doses to about 114 µM), hits mostly inhibitors; hit rate 0.56% among 390,000; AID 540317; further: nearly all actives have a fitted effect of over 70% in size
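Compound inhibition of the preformed complex between 50 nM HP1-beta and 50 nM biotinylated H3K9me3 peptide was read by AlphaScreen. Buffer was PBS pH 7.4 with 0.01% Tween-20. Incubations ran 30 min at room temperature, with 10 ug/mL donor/acceptor beads.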
G9a inh: inhibitors of human histone lysine methyltransferase G9a | AID 504332 | Q96KQ7 | hit rate 8.8% among 350,000 | Potency, µM (highest dose often 102 µM), hits mostly inhibitors | G9a H3K9 monomethylation, AlphaScreen, 2 h; further: nearly all actives have a fitted effect of over 75% in size
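Compounds were preincubated with 20 nM G9a for 15 min, after which biotinylated H3K9 peptide (500 nM) and SAM (20 uM) started a 2 h room-temperature reaction. Monomethylated product was quantified by antibody-based AlphaScreen chemiluminescence.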
BAZ2B block: BAZ2B (human) inhibition | AlphaScreen BAZ2B-H3K14Ac peptide displacement | hit rate 4.4% among 360,000 | Potency, µM (series often up to 114 µM), actives largely listed as inhibitors | Q9UIF8; further: nearly all actives have a fitted effect of over 60% in size
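Inhibition is scored as reduced AlphaScreen emission. The BAZ2B/b-H3(5-23)K14Ac complex (50 nM each) in PBS pH 7.4, 0.01% Tween-20 meets compound (up to 110 uM) for 30 min at RT before bead addition.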
Six1-Eya2 blk: blocks human Six1 binding to Eya2. AlphaScreen GST-Six1/His-Eya2 binding, biochemical; stronger effect = lower value. activity change, % (no concentration beside the values). hit rate 0.56% among 360,000. AID 651725; in the data active means activity change below about -65%; inconclusive means mostly about -30% to -63%
Target sequence (O00167 whole entry, looked up): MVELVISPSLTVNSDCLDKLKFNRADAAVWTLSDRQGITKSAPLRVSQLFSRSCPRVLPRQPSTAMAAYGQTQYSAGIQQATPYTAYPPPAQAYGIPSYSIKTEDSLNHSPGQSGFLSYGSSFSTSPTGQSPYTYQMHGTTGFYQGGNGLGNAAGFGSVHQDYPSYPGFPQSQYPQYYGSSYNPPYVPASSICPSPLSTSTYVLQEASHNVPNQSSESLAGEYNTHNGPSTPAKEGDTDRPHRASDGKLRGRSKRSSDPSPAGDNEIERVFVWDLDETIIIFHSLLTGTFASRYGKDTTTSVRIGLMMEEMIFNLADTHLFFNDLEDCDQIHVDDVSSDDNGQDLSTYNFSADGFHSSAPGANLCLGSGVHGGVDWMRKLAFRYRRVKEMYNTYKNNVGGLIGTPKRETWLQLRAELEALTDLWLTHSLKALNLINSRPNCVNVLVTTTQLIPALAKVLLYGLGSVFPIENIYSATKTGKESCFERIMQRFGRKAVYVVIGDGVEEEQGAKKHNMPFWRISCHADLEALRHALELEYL
Target sequence (Q15475 whole entry, looked up): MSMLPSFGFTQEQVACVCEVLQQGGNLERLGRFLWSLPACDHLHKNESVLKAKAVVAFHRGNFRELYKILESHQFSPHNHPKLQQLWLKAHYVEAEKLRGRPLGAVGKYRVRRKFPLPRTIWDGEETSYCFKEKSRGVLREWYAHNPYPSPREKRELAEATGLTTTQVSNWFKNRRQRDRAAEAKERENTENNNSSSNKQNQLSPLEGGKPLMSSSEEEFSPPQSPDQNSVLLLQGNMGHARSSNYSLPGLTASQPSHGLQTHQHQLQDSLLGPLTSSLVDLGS
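AlphaScreen with GST-Six1 and His-Eya2 (5X mix: 250 nM and 500 nM), glutathione donor and nickel acceptor beads; buffer 50 mM Tris pH 8.0, 300 mM NaCl, 1 mM TCEP; 1 h at 37 C in the dark.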
Hits are given with their value; – = inactive; ? = inconclusive; · = no result given; ! = not active in a repeat; [ ] = dose if it differs, or a comment. Unless noted, the call rests on the fitted dose curve; in most records, active means well fitted inhibition curve with a large enough effect; inconclusive means small, poorly fitted or top-dose-only effect; inactive means no such curve, though single readings can be large or run the other way.

SMILES	JMJD2A Tudor	CtBP-E1A blk	HP1b chromo inh	G9a inh	BAZ2B block	Six1-Eya2 blk
N#Cc1ccncc1Sc1ccc(Cl)cc1	–	–	–	–	–	–
Cc1ccc(CN2CCN(c3ncccn3)CC2)o1	–	–	–	?	–	–
CNCc1cc(C)n(-c2cc(S(=O)(=O)N3CCOCC3)ccc2N2CCCC2)c1C	·	–	·	·	·	–
Cc1cc(C)c2c(CC(=O)NC3CCS(=O)(=O)C3)coc2c1 (stereo not given)	–	·	–	–	–	–
O=C(Cn1cc(C(=O)C2CCCCC2)c2ccccc21)Nc1ccccc1Cl	–	·	–	–	–	·
O=C(COC(=O)C1CCCCC1)Nc1ccc(N2CCCCC2)cc1	?	?	?	11µM	?	?
COc1ccc(NC(=O)c2ccc(-c3cccc(Cl)c3C)o2)cc1	–	·	–	–	–	·
CCS(=O)(=O)c1ccc2c(c1)N(S(=O)(=O)c1ccc(C)cc1)CC(C(=O)O)O2 (stereo not given)	–	–	–	?	89µM	–
c1ccc(CNc2nc3ccccc3n2CCN2CCOCC2)nc1	25µM	–	–	–	71µM	–
O=Cc1c2[nH]c3ccccc3c2cc2[nH]c3ccccc3c12	·	·	·	–	·	·
C/C(=N\Nc1ccc2nncn2n1)c1ccccn1	22.4µM	-95.5	–	–	8.91µM	-91.1
COc1ccc(CN2C(=O)c3ccccc3C2C(=O)NC2CCCC(C)C2C)c(OC)c1 (stereo not given)	–	·	–	–	–	–
CC(/C=N/NC(=O)c1nnn(-c2nonc2N)c1CN(C)C)=C\c1ccco1	–	–	–	79µM	–	–
CCc1nn(CC(=O)Nc2ccc(Br)c(C)c2)c(=N)s1	–	–	–	?	?	–
CN(Cc1ccccc1)Cc1c(O)ccc2ccccc12	4µM	–	?	8.9µM	79µM	–
O=C(Nc1ccccc1Cl)c1ccc(S(=O)(=O)NCC2CCCO2)cc1 (stereo not given)	–	–	–	–	–	–
COc1cc(C(=O)N2CCN(C(=O)Cc3ccccc3)CC2)cc(OC)c1OC	–	–	–	?	–	–
O=C(Cn1ncc2c([nH]c3ccccc32)c1=O)Nc1cccc(C(F)(F)F)c1	–	·	–	–	–	·
COC(=O)c1cc2sccc2n1Cc1ccc(F)cc1Cl	–	·	–	–	–	·
O=c1cc(-c2ccccc2Cl)oc2ccc([N+](=O)[O-])c(O)c12	–	–	–	50.1µM!	?	–
COc1ccccc1N1CCN(c2csc3ccccc3c2=O)CC1	?	·	–	–	?	·
CCC(=O)NC(NC(=S)Nc1ccccc1Br)C(Cl)(Cl)Cl (stereo not given)	–	–	–	–	–	–
CCOc1ccc(OCCC(=O)OCC(=O)Nc2ccc3c(c2)OCO3)cc1	–	–	–	45µM	–	–
CC1(C)CC(=O)C(C=Nc2ccc(C(=O)c3ccccc3)cc2N=CC2=C(O)CC(C)(C)CC2=O)=C(O)C1	–	–	–	40µM	?	–
CCOc1ccc(Nc2cc3n(c(=O)n2)CCc2cc(OC)c(OC)cc2-3)cc1	–	–	–	–[2.33 µM]	–	-84
SMILES	JMJD2A Tudor	CtBP-E1A blk	HP1b chromo inh	G9a inh	BAZ2B block	Six1-Eya2 blk
Cc1[nH]n(-c2ncc(-c3ccccc3)s2)c(=O)c1C(c1ccc(Br)cc1)C(C#N)C#N (stereo not given)	50µM	–	40µM	?	35µM	–
COc1ccc(CN2C(=NC(=O)C3CCCO3)SC3CS(=O)(=O)CC32)cc1OC (stereo not given)	–	–	–	–	–	–
COc1ccc(Oc2ncc3nc(-c4ccc(OC)cc4)c(=O)n(Cc4cccs4)c3n2)cc1	·	·	·	–[12.7 µM]	·	·
Cc1cccc(/N=C/C2=C(O)CC(C)(C)CC2=O)n1	–	–	–	?	–	–
CCN1/C(=C/c2ccc3cc(C)ccc3[n+]2CC)Sc2cc(C)ccc21	?	–	–	22µM	40µM	–
COc1ccc(N/N=C(\C#N)C(=O)NCCc2ccc(OC)c(OC)c2)cc1	?	–	–	22µM	?	–
Cc1ccc(-n2c(Cc3cccn3C)nnc2SCC(=O)Nc2ccc3c(c2)OCO3)cc1	44.7µM	–	?	?	44.7µM	–
CC(=O)C1=C(O)C(=O)N(CCc2c[nH]c3ccccc23)C1c1cccc(O)c1 (stereo not given)	79µM	–	–	?	?	–
CC(C)c1ccc(NC(=O)Cn2nnc(C(=O)NCc3ccc(Cl)cc3)c2N)cc1	–	·	–	–	–	·
CCOC(=O)N1CCC(NC(=O)CS(=O)(=O)Cc2nc(-c3cccc(Cl)c3)oc2C)CC1	–	–	–	–	–	–
O=C(NC(Nc1nc2ccccc2s1)(C(F)(F)F)C(F)(F)F)c1ccccc1	–	–	–	–	–	–
COc1cccc(C(=O)NC(C)c2ccc(-c3ccccc3)cc2)c1OC (stereo not given)	–	–	–	–	–	–
Cc1nc2c(C(=O)NCc3ccc(F)cc3)c[nH]n2c(=O)c1Cl	–	–	–	50.1µM	–	–
O=C(OCC(=O)N1N=C(c2ccc(Cl)cc2)CC1c1ccco1)c1ccco1 (stereo not given)	–	–	–	?	–	–
Cc1ccccc1CNC(=O)CCCn1c(=O)c2cccn2c2cccnc21	–	·	–	–	–	·
Cc1cc2[nH]c(=O)c(=O)[nH]c2cc1S(=O)(=O)Nc1cccc(C(F)(F)F)c1	–	·	–	–	–	·
CC(=O)N1CCc2cc(S(=O)(=O)NC(Cc3ccccc3)C(=O)NCc3ccccc3Cl)ccc21 (stereo not given)	–	·	–	?	·	·
C[C@H](NCCC(c1ccccc1)c1ccccc1)c1ccccc1	·	·	·	–[21.5 µM]	·	·
C=Cc1cc2c(s1)c1cnn(Cc3ccccc3F)c(=O)c1n2C	–	·	·	·	·	·
CCc1nc(SCc2ccc(Cl)cc2)n[nH]1	–	–	–	–	–	–
C=CCNCCOc1cccc(Br)c1	–	–	–	?	–	–
C=CCN1C(=O)C(CC(=O)Nc2ccc(OCCC)cc2)N(CCCN2CCN(Cc3ccccc3)CC2)C1=S (stereo not given)	?	–	–	?	10µM	–
CCOC(=O)c1c(C)oc2nc(C)nc(NCc3ccc(OC)cc3OC)c12	–	·	–	–	–	·
O=C(COc1ccc(Cl)cc1)NNC(=O)c1ccccn1	–	?	–	–	–	?
O=C1c2ccccc2C(=O)N1N(c1ccccc1)c1ccccc1	–	–	–	·	·	–
SMILES	JMJD2A Tudor	CtBP-E1A blk	HP1b chromo inh	G9a inh	BAZ2B block	Six1-Eya2 blk
CSCCC(NC(=O)c1cccc(S(=O)(=O)N2CCOCC2)c1)C(=O)Nc1cccc(C)c1 (stereo not given)	–	–	–	10µM	–	–
CC1(C)C2CCC(C2)C1(C)NC(=O)CNCc1cccs1 (stereo not given)	25µM	·	?	11µM	·	–
O=C(CSc1ccc(-c2cccs2)nn1)Nc1cccc(F)c1	–	·	–	18µM	–	·
COc1ccc(NC(=O)CN(C)C(=O)c2cc3c(s2)CCCCC3)cc1	–	–	–	?	–	–
O=C(O)c1ccccc1NS(=O)(=O)c1cccc(-n2sc3ccccc3c2=O)c1	1.4µM	–	–	1.3µM	4µM	–
O=C(NCc1cccnc1)C1CC(c2ccccc2O)=NO1 (stereo not given)	50µM	–	–	25µM	?	–
COc1ccc(C/C(C)=N/NC(=O)c2cccnc2)cc1	31.6µM	–	–	–	?	–
